In PubChem BioAssay AID376 (PDSP, 2006):
In all, about 2,000 compounds went through this assay and about 250 (12%) were called active. The list comes from a sample in which actives are over-represented; it also holds similar structures and randomly drawn compounds. A number with no mark means an inactive call. No stated cut-off is given here; in the data, active means hERG blockade below about -20% or above about 20%; inactive means in between.

The compounds below were run against Voltage-gated inwardly rectifying potassium channel KCNH2 (Homo sapiens) (UniProt Q12809) (assay: KCNH2 potassium channel function modulators, cell-based (AID 376;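 further: 0% = buffer alone and 100% = reference blocker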)). Details: hERG-expressing cells, channel activity single-concentration screen; concentration not given here.
Chain of Voltage-gated inwardly rectifying potassium channel KCNH2 (Homo sapiens) (Q12809 whole entry, looked up): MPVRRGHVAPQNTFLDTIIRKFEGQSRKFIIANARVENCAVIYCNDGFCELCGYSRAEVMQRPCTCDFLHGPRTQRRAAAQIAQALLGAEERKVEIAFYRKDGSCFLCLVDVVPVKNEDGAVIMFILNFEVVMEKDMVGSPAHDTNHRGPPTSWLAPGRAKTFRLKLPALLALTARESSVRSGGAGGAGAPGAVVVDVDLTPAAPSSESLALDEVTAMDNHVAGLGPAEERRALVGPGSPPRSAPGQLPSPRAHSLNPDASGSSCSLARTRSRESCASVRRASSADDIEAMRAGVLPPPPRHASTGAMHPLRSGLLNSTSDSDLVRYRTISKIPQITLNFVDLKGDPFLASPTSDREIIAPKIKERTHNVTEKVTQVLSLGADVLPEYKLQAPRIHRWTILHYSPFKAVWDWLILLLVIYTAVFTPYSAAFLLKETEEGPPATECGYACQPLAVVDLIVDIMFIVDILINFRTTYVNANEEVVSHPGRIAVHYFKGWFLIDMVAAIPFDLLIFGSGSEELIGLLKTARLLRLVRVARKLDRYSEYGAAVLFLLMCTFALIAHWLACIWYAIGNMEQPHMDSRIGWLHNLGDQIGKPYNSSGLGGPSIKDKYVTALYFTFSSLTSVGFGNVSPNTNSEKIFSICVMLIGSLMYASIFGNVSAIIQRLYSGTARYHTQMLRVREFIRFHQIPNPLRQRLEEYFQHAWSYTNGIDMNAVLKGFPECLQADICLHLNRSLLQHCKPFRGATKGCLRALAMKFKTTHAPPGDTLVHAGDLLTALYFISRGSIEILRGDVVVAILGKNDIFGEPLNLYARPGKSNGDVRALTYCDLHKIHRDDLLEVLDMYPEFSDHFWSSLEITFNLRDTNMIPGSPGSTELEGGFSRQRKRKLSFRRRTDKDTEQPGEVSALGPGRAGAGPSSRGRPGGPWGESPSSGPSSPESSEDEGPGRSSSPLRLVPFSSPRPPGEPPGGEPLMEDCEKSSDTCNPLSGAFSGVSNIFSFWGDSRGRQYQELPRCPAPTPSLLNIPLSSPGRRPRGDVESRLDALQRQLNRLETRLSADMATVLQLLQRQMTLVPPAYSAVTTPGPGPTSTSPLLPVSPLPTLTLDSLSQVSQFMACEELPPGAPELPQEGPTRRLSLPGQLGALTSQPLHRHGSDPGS

Structure (SMILES) | hERG blockade
CC1=CC(C2C(=NO)C=C(C)CC2(C)C)C(O)C(C)(C)C1 (stereo unspecified) | 2.54%
O=[N+]([O-])c1ccc(CS(=O)Cc2ccccc2)cc1 (stereo unspecified) | 8.1%
Cc1cc(=O)oc2cc(O)c(CN(C)CC(=O)O)cc12 | 0.517%
CC(=O)OC1CCC2(C)C(=CCC3C2CCC2(C)C(c4cc(C(F)(F)F)n(C(C)=O)n4)CCC32)C1 (stereo unspecified) | 20.6% (active)
CC(NCCN(C)C)C1CCC2C3CCc4cc(O)ccc4C3CCC12C (stereo unspecified) | 22.1% (active)
CC1CCCC(CC(=O)O)(CC(=O)O)C1 (stereo unspecified) | -3.65%
COc1ccc(C(C)c2cc3c(cc2O)OCO3)cc1 (stereo unspecified) | 30% (active)
Cc1ccc(CSC(N)=Nc2ccccc2)cc1C | 14.3%
CC1(C)N=C(N)N=C(N)N1c1cccc(OCc2cccc(N)c2)c1 | 4.96%
Nc1nc(SCCc2ccccc2)c2[nH]cnc2n1 | -0.569%
CN1CCCCC1CCN1CCCCC1 (stereo unspecified) | 1.07%
Cc1c2ccccc2c(CSC(=N)N)c2ccccc12 | 103% (active)
NC(N)=NC1C(O)C(O)C(O)C(N=C(N)N)C1O (stereo unspecified) | -0.537%
O=C1Nc2ccccc2C1=Nc1ccc(S(=O)(=O)Nc2nccs2)cc1 | -2.12%
CCOC(=O)c1cnc(N(C)C)nc1SC(=N)N | 12.8%
NC(N)=NC(N)=Nc1ccccc1 (tested in a mixture with another compound) | -3.28%
CN1CCN(Cc2nc3cccc4c3c([n+]2[O-])-c2ccccc2-4)CC1 | 39.2% (active)
O=C(O)CCNCC(=O)O | 2.22%
Clc1ccccc1C(Nc1cnccn1)Nc1cnccn1 | 21.5% (active)
O=C(CSC1=NCCN1)Nc1ccccc1 | 8.84%
c1ccc(C(CCN2CCCC2)c2ccccn2)cc1 (stereo unspecified) | 3.48%
CC(CC(=O)O)C(C(=O)O)C(=O)O (stereo unspecified) | 2.78%

Structure (SMILES) | hERG blockade
O=C(O)c1c(Cl)c(Cl)c(Cl)c(Cl)c1C(=O)Nc1ccc2cn[nH]c2c1 | 9.23%
Cc1c2cnccc2c(C)c2c1c1ccccc1n2CCOC(=O)c1ccccc1 | 17.4%
O=C1c2cc([N+](=O)[O-])ccc2-c2ccc3c4ccc5c6c(ccc(c7ccc1c2c73)c64)C(=O)c1cc([N+](=O)[O-])ccc1-5 | 12.2%
CN(C)CCCn1c2ccccc2c2cnccc21 | 90.4% (active)
CC(CO)(CO)Nc1ncnc2ccccc12 | 2.95%
Oc1ccc(Cn2c(-c3ccc(O)cc3)nc3ccccc32)cc1 | 9.19%
CC(C)C(N)(C(=O)O)c1ccccc1 (stereo unspecified) | -5.81%
COc1ccc(CC2C(=O)NC(C)C(=O)N(C)C3Cc4ccc(cc4)Oc4cc(ccc4O)CC(C(=O)NC(C)C(=O)NC(C)C(=O)N2C)N(C)C3=O)cc1 (stereo unspecified) | 4.92%
Cc1c(O)c(Br)c(C)c(O)c1Br (tested in a mixture with another compound) | 12.5%
O=C(O)c1nc2nc(Cl)c(Cl)nc2[nH]1 | 6.64%
COc1ccc(OC)c(-c2cc(C(=O)O)c3cc4ccccc4cc3n2)c1 | -16.1%
N=c1ccn2c(n1)OC1C(OP(=O)(O)O)C(CO)OC12 (stereo unspecified) | -24.7% (active)
COc1ccc(NC(=S)Nc2ccccc2)cc1 | 3.26%
O=C(O)C(Cc1ccc([N+](=O)[O-])cc1)=NO | 0.35%
O=S(=O)(c1cccc(C(F)(F)F)c1)N1c2ccccc2-n2cccc2C1c1cccnc1 (stereo unspecified) | 18%
C1CCN(CCC2CCCCN2)CC1 (stereo unspecified) | -0.957%
c1ccc(NCCSc2nc3ccccc3s2)cc1 | -0.231%
C[N+](C)(C)CC(=O)NN=Cc1c(O)ccc2ccccc12 | -4.06%
CCCn1cnc2c(SCC(=O)O)nc(N)nc21 | 4.79%
S=C(Nc1ccc2cn[nH]c2c1)Nc1ccc2cn[nH]c2c1 | -19.3%
CC(=N[O-])C(C)=N[O-].CC(=N[O-])C(C)=N[O-].CC(=N[O-])C(C)=N[O-].CC(=N[O-])C(C)=N[O-].[CH3-].[CH3-].[Co].[Co] | 11.4%
CC(C)(CCC(C)(C)c1ccccc1)c1ccccc1 | 1.92%

Structure (SMILES) | hERG blockade
CSc1nc(C)cc(Nc2ccc(O)c(CN3CCCCC3)c2)n1 | 14.8%
Cc1ccc(S(=O)(=O)Oc2cc(S(=O)(=O)O)cc3cc(S(=O)(=O)O)cc(N)c23)cc1 | 11.5%
CC(C)(CC1(C)NC(=O)NC1=O)OCc1ccccc1 (stereo unspecified) | -10.8%
O=C(c1ccccc1)C(Nc1ccc2ccccc2c1)c1ccccc1 (stereo unspecified) | 25.3% (active)
O=C(O)CCc1c2ccc(=O)c(O)c-2oc2c(O)c(O)ccc12 | 6.94%
Nc1[nH]c(=O)nc2c1ncn2C1OC(CO)C(O)C1O (stereo unspecified) | -9.03%
Cc1ccc(C(O)c2cnc(C)n2Cc2ccccc2)cc1 (stereo unspecified) | 0.183%
O=C(O)CCc1nc2ccccc2[nH]1 | -3.47%
CSC12C(=O)CC3(C)C(CCC3(O)C(=O)CO)C1CCC1=CC(=O)CCC12C (stereo unspecified) | 3.28%
O=C(CC1(O)CCCCC1)OC1CCCC1 | -2.11%
CC(C)CN(CC#N)CC(C)C | 1.01%
CC(=O)Nc1cc(CN2CCCCC2)c(O)c2ncccc12 | -2.13%
O=C(O)c1cc(-c2ccc(-c3ccc(-c4cc(C(=O)O)c5cc(Cl)ccc5n4)cc3)cc2)nc2ccc(Cl)cc12 | -1.3%
Cc1cc(Cc2c(C)c(C)c(Cc3cc(C)cc(C(C)(C)C)c3O)c(C)c2C)c(O)c(C(C)(C)C)c1 | 1.65%
Nc1nc(-c2ccccc2)c(-c2ccccc2)c(-c2nc(N)nc(-c3ccccc3)c2-c2ccccc2)n1 | 1.5%
CN(C)CN1CSC(=S)N(CN(C)C)C1 | -7.7%
NC(=O)c1nnn(Cc2cc(Cl)c(C(=O)c3ccc(Cl)cc3)c(Cl)c2)c1N | 17.3%
O=C(O)CC(=Cc1ccco1)C(=O)O | -9.17%
Cc1cc2c(cc1C)NC1=C(N2)OC(c2c[nH]c3ccc(COc4ccccc4)cc23)C1=O (stereo unspecified) | -6.35%
[N-]=[N+]=Nc1ccccc1-c1ccccc1[N+](=O)[O-] | -19.7%
NC(=O)C1CCCNC1 (stereo unspecified) | -2.06%
Nc1ncnc2c1ncn2C1OC(CO)C(O)C1N (stereo unspecified) | 13.4%
